MCF10A rerep: DNA re-replication induction in MCF 10a cells. MCF 10A DNA re-replication, Hoechst nuclear intensity, 48 h. Potency, µM (highest dose often 46.1 µM), actives largely listed as activators. actives 2.9% (n = 350,000). AID 624296; further: nearly all actives have a fitted effect of over 50% in size
RORgamma inh: inhibitors of mouse ROR gamma transcriptional activity; Drosophila S2 Gal4-RORgamma UAS-luciferase reporter, 20 h; Potency, µM (doses to about 53.6 µM), actives largely listed as inhibitors; actives 5.4% (n = 310,000); further: nearly all actives have a fitted effect of over 60% in size
Target sequence (P51450 whole entry, looked up, the tested form may be a part): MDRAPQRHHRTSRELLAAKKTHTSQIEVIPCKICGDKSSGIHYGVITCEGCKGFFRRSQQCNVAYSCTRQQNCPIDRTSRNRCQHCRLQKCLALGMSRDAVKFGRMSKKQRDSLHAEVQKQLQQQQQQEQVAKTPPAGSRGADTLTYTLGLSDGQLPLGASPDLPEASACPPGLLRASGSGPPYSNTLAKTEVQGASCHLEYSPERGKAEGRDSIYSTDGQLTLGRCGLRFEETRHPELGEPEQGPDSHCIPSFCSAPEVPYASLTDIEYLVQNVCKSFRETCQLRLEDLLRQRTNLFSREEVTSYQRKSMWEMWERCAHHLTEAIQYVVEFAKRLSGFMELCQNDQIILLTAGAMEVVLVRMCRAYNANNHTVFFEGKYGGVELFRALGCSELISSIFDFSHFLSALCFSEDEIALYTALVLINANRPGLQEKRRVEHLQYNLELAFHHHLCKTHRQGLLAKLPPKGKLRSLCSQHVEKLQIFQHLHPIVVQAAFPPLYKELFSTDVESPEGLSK
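Read-out: Photinus luciferase luminescence; inhibitors lower reporter signal. Insect Schneider cells with Gal4-ROR gamma fusion under metallothionein promoter, UAS reporter; 700 uM final copper sulfate induction, 20 hr, ambient temperature.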
Gal4-VP16 FLuc: counter-screen for ROR gamma inhibitors: Gal4-VP16 reporter; Drosophila S2 Gal4-VP16 UAS-luciferase, luminescence, 20 h; Potency, µM (highest dose often 53.6 µM), usual class: inhibitors; actives 3.5% (n = 310,000);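 further: Gal4-VP16 expression switched on by copper sulfate through the metallothionein promoter; nearly all actives have a fitted effect of over 50% in size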
KB-3-1 cytotox: kills parental KB-3-1 adenocarcinoma cells; KB-3-1 viability, CellTiter-Glo ATP luminescence, 72 h; actives 1.4% (n = 400,000); Potency, µM (doses to about 46.1 µM), actives largely listed as cytotoxic; further: nearly all actives have a fitted effect of over 60% in size
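KB-3-1 parental drug-naive adenocarcinoma cells in DMEM/10% FBS, incubated 72 h at 37 C with pin-transferred compounds across a concentration series. Viability by CellTiter-Glo luminescence; concentration-response curves fitted after normalization.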
SW480 rereplic: DNA re-replication induction in SW480 cells | SW480 DNA re-replication, Hoechst DNA content imaging, 48 h | Potency, µM (doses to about 46.1 µM), hits mostly activators | actives 1.8% (n = 340,000) | AID 624297; further: nearly all actives have a fitted effect of over 55% in size
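Hoechst fluorescence of nuclei (405 nm excitation, 500-530 nm emission) measured by plate-scanning imager after 48 hr compound exposure at 37 C; re-replication scored as increased number of nuclei with elevated intensity.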
KB-V1 cytotox: KB-V1 MDR subline cytotoxicity; KB-V1 MDR cells viability, CellTiter-Glo, 72 h; Potency, µM (top dose mostly 46.1 µM), actives largely listed as cytotoxic; actives 3.4% (n = 400,000); further: nearly all actives have a fitted effect of over 60% in size
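In this primary screen, KB-V1 cells overexpressing P-gp are incubated with library compounds (lowest to highest concentration) for 72 h at 37 degrees C before a luminescent ATP viability read.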
A number is an active result; . = inactive; ? = inconclusive; / = no result given; [ ] = another dose, or the depositor's remark. Compounds with a hit are over-represented: about 10% of the library has one in this group of screens. The call rests on the fitted dose curve; in most records, active means well fitted curve in the direction sought with a large enough effect; inconclusive means small, poorly fitted or top-dose-only effect, or another doubt; inactive means no such curve, though single readings can be large; an effect the other way counts as inactive or inconclusive.

SMILES	MCF10A rerep	RORgamma inh	Gal4-VP16 FLuc	KB-3-1 cytotox	SW480 rereplic	KB-V1 cytotox
CCOc1ccc(S(=O)(=O)N(CC)CC)cc1NC(=O)CSCc1c(C)noc1C	.	/	/	.	.	7.3µM
Cc1cc(N2CCCCC2)nc(NCc2ccccc2)n1	?	20µM	?	16µM	?	?
CCOC(=O)C1=C(C)Nc2ncnn2C1c1c[nH]c2ccccc12 (stereo not given)	.	10µM	.	.	.	.
CCOc1cc(/C=N/NC(=O)c2ccccn2)ccc1OC(=O)c1ccc(F)cc1	.	18µM	?	.	.	.
N#C/C(=C\c1c(N2CCOCC2)nc2ccccn2c1=O)C(=O)NC1CCS(=O)(=O)C1 (stereo not given)	5.8µM	.	.	.	?	.
O=Cc1ccc(/C=C2\C=Cc3ccccc32)cc1	/	/	/	?	/	.
CC(C)N(Cc1nc(-c2ccc(Cl)cc2)no1)C(=O)/C=C/c1ccccc1	?	?	?	.	.	16.4µM
Cc1ccc(CNc2cc(C)nc3nc(-c4cccc(C)c4)nn23)cc1	/	/	/	.	/	?
O=C(Nc1cccc(Cl)c1)OCCOCCOC(=O)Nc1cccc(Cl)c1	20.6µM	/	/	?	.	.
Cc1cc(/C=C2\C=Cc3ccccc32)cc(C)c1N	/	/	/	.	/	.
O=C(NC1CCCCC1)c1sc(=S)n2c1[nH]c(=O)c1ccccc12	?	.	.	?	.	21µM
O=C(CSC1=Nc2ccccc2N=C(c2ccc(F)cc2)C1)NCc1ccccc1	/	/	/	.	/	.
CC1CC2C3CCC4=CC(=O)C=C[C@]4(C)[C@@]3(Cl)C(O)C[C@]2(C)C1(OC(=O)c1ccco1)C(=O)CCl (stereo not given in full)	/	16µM	.	/	/	/
Cc1ccc(C)n1-c1ccc(C(=O)/C=C/N(C)C)cc1	23µM	.	.	.	?	.
COc1ccc(/C=C/C(=O)c2nc3ccccc3n2CC(=O)c2ccc(OC)cc2)cc1	.	10µM	.	.	.	23.1µM
COc1ccc(N2CCN(C(=O)CSc3nnc4n3C(C)(C)Cc3ccccc3-4)CC2)cc1	.	.[0.365 µM]	/	?	.	5.17µM
N#C/C(=N\Nc1ccc(S(=O)(=O)N2CCOCC2)cc1)C(N)=S	.	?	.	.	.	.
c1ccc(Nc2cc(-c3ccoc3)ncn2)cc1	/	.	.	/	/	/
Cc1cn2c(=O)c(S(=O)(=O)NCCc3ccccc3)c(C)nc2s1	/	/	/	.	/	.
Cc1nc2cc(-c3cccc(F)c3)nn2c(C)c1CCC(=O)Nc1ccccc1C(N)=O	/	/	/	.	/	.
COc1ccc(Nc2cc(C)c3ccccc3n2)cc1	.	.	.[10 µM]	.	.	.
Cc1cccc(C)c1NC(=O)CSc1nc(-c2cccs2)cc(C(F)(F)F)n1	/	/	/	.	/	?
Cc1nn(-c2ccc(F)cc2)c(-n2cccc2)c1C(=O)NCCCN1CCN(c2cccc(Cl)c2)CC1	/	/	/	?	/	10.3µM
Cc1cc(C)cc(NC(=O)C(CC(C)C)NC(=O)C2CCCCC2)c1 (stereo not given)	/	/	/	.	/	.
CCOC(=O)c1c(SCCN2CCCCC2)n(-c2ccccc2)c(=S)n(-c2ccccc2)c1=O	9.2µM	/	/	.	12µM	.
SMILES	MCF10A rerep	RORgamma inh	Gal4-VP16 FLuc	KB-3-1 cytotox	SW480 rereplic	KB-V1 cytotox
Cc1ccccc1C(=O)NCc1ccc2c(c1)CCN2C(=O)c1ccc(F)cc1	/	/	/	.	/	.
Cc1ccc(S(=O)(=O)C2(C(=O)N3CCN(C4CCCCC4)CC3)CC2)cc1	.	.	.	.	.	16µM
CC1(C)CC(=O)C(C=NCCN2CCN(CCCCS(=O)(=O)O)CC2)=C(O)C1	.	.	.	.	.	.
COc1cccc(-c2csc(N3CCN(CC(=O)NNC(=O)c4ccc(Br)cc4)CC3)n2)c1	.	.	.[0.365 µM]	?	14.6µM	?
COc1ccc(N2CCN(C(=O)c3cc(S(=O)(=O)N4CCC(C)CC4)cn3C)CC2)cc1	/	/	/	?	/	.
O=C(CCCSc1ccccc1)Nc1nc(-c2ccccn2)cs1	.	10µM	?	?	.	.
CCOc1ccc(CCNC(=O)CSc2nc3ccccc3nc2Cc2ccc(C)cc2)cc1OCC	/	/	/	.	/	.
COc1ccccc1-c1nnc(Sc2nc([N+](=O)[O-])nn2C)o1	9.2µM	?	?	?	?	?
CN(C)CCn1c(NC(=O)c2ccc(Cl)cc2)nc2ccccc21	.	1.12µM	1.41µM	.	.	.
COc1ccccc1N=Nc1ccc(O)c2ncccc12	.	2.82µM	3.16µM	.	.	?
Cc1scc(C(=O)N/N=C/c2ccc(Cl)s2)c1C	.	14.1µM	12.6µM	.	.	?
O=C(COc1ccccc1C(=O)Nc1ccccc1)Nc1ccc(-c2ccccc2)cc1	/	/	/	.	/	.
Cn1c2ccccc2c2ccc3c(c21)C(=O)C=CC3=O	6.51µM	/	/	?	.	?
Cc1ccc2c(C)nc(N/C(N)=N/S(=O)(=O)c3ccccc3)nc2c1	.	.	.	.	.	.
N=C1C(c2nc3ccccc3[nH]2)=C(O)CN1c1ccc(CC(=O)O)cc1	.	?	.	.	.	.
OC(c1ccc(F)c(F)c1)c1nc(-c2cc(F)cc(F)c2)cs1 (stereo not given)	/	/	/	.	/	.
CC(C)(C)CC(C)(C)c1ccc(OCCO)cc1	.	.	?	/	.	/
O=C(NCCN1CCC(n2c(=O)[nH]c3ccccc32)CC1)N1c2ccccc2Sc2ccccc21	/	/	/	?	/	.
CCc1cc(C(=O)Nc2cc(S(=O)(=O)N3CCCCC3)ccc2N2CCN(C)CC2)sc1C	/	/	/	23.1µM	/	.
Cc1ccc(N2C(=O)c3ccc(C(=O)N4CCN(c5ccc(C)c(C)c5)CC4)cc3C2=O)cc1	.	.	.	.	.	.
Oc1ccc(N=Nc2ccccc2C(F)(F)F)c2cccnc12	.	3.55µM	3.55µM	.	?	.
CCCS(=O)(=O)c1c(S(=O)(=O)CCC)c2cc(-c3ccncc3)ccn2c1C(=O)OC	23µM	?	.	.	18µM	.
CC1(C(=O)NCc2cccc3ccccc23)CCN1Cc1ccc(OC(F)(F)F)cc1 (stereo not given)	/	/	/	.	/	.
O=C(NNC(=O)c1ccccc1O)c1cccc(Br)c1	.	5µM	.	?	?	?
COc1ccc(CNc2cc(C)ccc2C)c(OC)c1OC	.	.	.[0.365 µM]	.	.	15µM
O=C1Nc2ccccc2-c2nnnn2C1N1CCCCC1 (stereo not given)	/	/	/	.	/	.
Cc1cccc(Cn2c(O)c(N=NC(=S)Nc3ccccc3F)c3ccccc32)c1	.	3.2µM	5µM	?	.	?
COc1ccccc1NC(=O)CSc1nc2n[nH]c(C)c2c(=N)n1-c1ccccc1Cl	?	?	.	?	.	16µM

Bioassay records deposited in PubChem by National Center for Advancing Translational Sciences (NCATS).
